HPGD block: HPGD (human) dehydrogenase inhibition; P15428; purified HPGD, NADH fluorescence kinetic, PGE2 substrate; Potency, µM, usual class: inhibitors; actives 4.3% (n = 150,000); AID 894
Target sequence (P15428 whole entry, looked up): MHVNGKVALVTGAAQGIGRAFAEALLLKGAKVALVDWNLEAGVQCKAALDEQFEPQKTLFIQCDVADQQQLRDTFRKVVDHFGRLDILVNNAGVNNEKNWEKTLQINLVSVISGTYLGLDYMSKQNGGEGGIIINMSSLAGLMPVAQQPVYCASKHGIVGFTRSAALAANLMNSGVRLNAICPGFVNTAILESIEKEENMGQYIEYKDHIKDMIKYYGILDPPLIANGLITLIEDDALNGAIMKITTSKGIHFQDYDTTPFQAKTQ
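20 nM HPGD preincubated 15 min at room temperature with compound in 50 mM Tris-HCl pH 8, 0.01% Tween 20. Started with 1 mM NAD+ and 30 uM prostaglandin E2; NADH fluorescence (360/450 nm) read 5 times over 30-s intervals, last minus first.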
PNC inhibitor: inhibitors of perinucleolar compartment assembly. PC3M PTB-GFP, PNC prevalence imaging, 16 h; hits give low values. activity change (PNC), negative = inhibition, % at 10 µM. actives 3.1% (n = 140,000);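 active means readout at or below -70, meaning at least 70% loss of cells showing the perinucleolar compartment, a nuclear body marking cancer cells; inconclusive means readout between -30 and a set limit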
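PC3M cells stably expressing PTB-GFP, 750–1000 cells/well, treated 16 h at 37 °C with compound (23 nl of library stock), in duplicate. After paraformaldehyde fixation and Hoechst stain, imaged at 20x; PNC prevalence scored by image analysis.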
ALDH1A1 block: inhibitors of human aldehyde dehydrogenase 1A1 | Purified ALDH1A1, NADH fluorescence, propionaldehyde substrate | P00352 | actives 7.3% (n = 220,000) | Potency, µM (titrated, usually from 75.3 µM), usual class: inhibitors
Each line names hits and unclear results; the compound was inactive in the other large screens. Sampled rows, rich in hits. Any-hit rate of the full collection: about 11%. Unless noted, the call rests on the fitted dose curve; in most records, active means well fitted inhibition curve with a large enough effect (not every such curve was filed as active); inconclusive means small, poorly fitted or top-dose-only effect, or another doubt; inactive means no such curve, though single readings can be large or run the other way.

OC(COCCOc1ccc(Br)cc1)CN1CCCCC1 (stereo unspecified)	none
CCn1c(SCC(=O)Nc2cccc(C)n2)nc2c1c(=O)n(C)c(=O)n2C	none (no result: HPGD block, PNC inhibitor)
COC(=O)c1ccccc1NC(=O)C1CCN(C(=O)c2cc(OC)cc(OC)c2)CC1	none
O=C(NNC(=O)c1cccnc1)NC12CC3CC(CC(C3)C1)C2	PNC inhibitor -80.8
Cc1nc(SCC(=O)NCc2ccccc2)c2oc3ccccc3c2n1	none
C=CCn1c(CSc2nc3ccccc3s2)nnc1SCC(=O)OCC	none
Cc1ccc(OCC(=O)NNC(=O)CSc2ncnc3sc(C)c(C)c23)cc1	none (no result: HPGD block, PNC inhibitor)
O=C(Oc1coc(CSc2ncccn2)cc1=O)c1ccco1	none (no result: HPGD block, PNC inhibitor)
Cc1cccc(-c2n[nH]c(=S)n2-c2ccccc2)c1[N+](=O)[O-]	none
O=C(NCc1cccs1)c1nn2cccnc2c1Cl	HPGD block inconclusive, PNC inhibitor inconclusive
O=C(NC1CC2CCC1C2)C1COc2ccccc2O1 (stereo unspecified)	HPGD block 14µM, PNC inhibitor -86
Cc1cccc(NC(=O)CSc2nnc(CNC(=O)c3ccc(S(=O)(=O)N(C)C)cc3)n2-c2cccc(C)c2)c1	ALDH1A1 block inconclusive
CC(C)OC(=O)CN1C(=O)C(C)(C)Oc2ccc(C(=O)NC3CC3)cc21	PNC inhibitor inconclusive, ALDH1A1 block 11.2µM
Cc1cc(C)c(NC(=S)NC(=O)c2c(Cl)c(C)nn2C)c([N+](=O)[O-])c1	PNC inhibitor inconclusive, ALDH1A1 block inconclusive
O=c1[nH]ncc2c3ccccc3n(Cc3ccccc3)c12	none
CCC(=O)Nc1nc2ccc(S(C)(=O)=O)cc2s1	PNC inhibitor -100
COCc1cc(C)nc(SCC[N+](C)(C)CC(=O)Nc2cccc(C(F)(F)F)c2)c1C#N	ALDH1A1 block 11µM (no result: HPGD block, PNC inhibitor)
COC(=O)c1ccc(COC(=O)CNS(=O)(=O)c2ccc(C)cc2)cc1	none (no result: HPGD block, PNC inhibitor)
CN(C)Cc1cc(C(F)(F)F)ccc1C(O)(c1ccccc1)c1ccccc1	none (no result: PNC inhibitor)
CC1CCCCN1S(=O)(=O)c1ccc2c(c1)CCN2C(=O)C1CCC1 (stereo unspecified)	HPGD block inconclusive
CCCCCC(=O)Cc1cc(O)cc(O)c1C(=O)Oc1cc(CC(=O)CCCCC)c(C(=O)O)c(OC)c1	none (no result: PNC inhibitor)
CCOC(=O)N1CCN(C(c2ccc(F)cc2)c2sc3nc(C)nn3c2O)CC1 (stereo unspecified)	none
O=C(NCc1ccccc1)c1ccc2c(=O)[nH]c3c(C(=O)NCC4CCCO4)sc(=S)n3c2c1 (stereo unspecified)	ALDH1A1 block 20µM (no result: HPGD block, PNC inhibitor)
CCOC(=O)CSc1nc2ccccc2c(=O)[nH]1	none
Cc1ccc(SCc2[nH]nc3c2C(c2cccnc2)C(C#N)=C(N)O3)cc1 (stereo unspecified)	ALDH1A1 block inconclusive
CCOc1ccccc1Nc1ncccc1C(=O)O	none
CCCCNC(=O)c1onc(CSc2cccc(C)c2)c1C(=O)O	none
COC(=O)c1ccc(C(NC(=O)OCc2ccccc2)/C(C)=C/[C@@H](C)C(=O)Nc2ccc(OC)cc2)cc1 (stereo partly specified)	ALDH1A1 block inconclusive (no result: PNC inhibitor)
CCN1CCN(C(=O)c2ccc3c(=O)n(Cc4ccccc4OC)c(=S)[nH]c3c2)CC1	none
COc1ccc(CONc2ncnc3nonc23)cc1[N+](=O)[O-]	ALDH1A1 block 14µM (no result: HPGD block, PNC inhibitor)
COc1ccc(OC)c(NC(=O)c2cc(-c3cc(Cl)ccc3O)n[nH]2)c1	HPGD block inconclusive
CC1=C(C(N)=O)C(c2ccncc2)n2nc(-c3ccccc3Cl)nc2N1 (stereo unspecified)	none
CN1CCN(C(=S)c2ccc(-c3cccc(Cl)c3Cl)o2)CC1	HPGD block 22µM, ALDH1A1 block inconclusive
O=C(Cn1cc[n+](Cc2ccccc2)c1)c1ccc([N+](=O)[O-])cc1	none (no result: HPGD block, PNC inhibitor)
CN(Cc1ccccc1)C(=O)c1c[nH]c2ccc(S(=O)(=O)N3CCOCC3)cc2c1=O	HPGD block inconclusive, ALDH1A1 block inconclusive
COc1ccc(OC(=O)COc2ccc(C)cc2)cc1	none (no result: HPGD block, PNC inhibitor)
Cc1ccccc1-c1nc(NCCN2CCOCC2)c2ccccc2n1	none (no result: PNC inhibitor)
C=CCn1c(C(C)NC(=O)c2cccc(C)c2)n[nH]c1=S (stereo unspecified)	none (no result: HPGD block, PNC inhibitor)
C[C@H]1CC[C@@H]2N(C1)C[C@H]1[C@@H]3C[C@H]4[C@@H](C/C(=N\O)[C@H]5C[C@@H](O)CC[C@@]54C)[C@@H]3CC[C@H]1[C@]2(C)O	none (no result: PNC inhibitor)
COC(=O)C1=C(C(=O)OC)C(c2cc(Cl)ccc2O)c2sc(=O)[nH]c2S1 (stereo unspecified)	HPGD block 20µM, ALDH1A1 block 32µM
CCC1=C2CC[C@H]3C(=O)N(c4ccccc4)C(=O)[C@H]3[C@H]2[C@@]2(Cc3ccccc3)C(=NCCc3c[nH]c4ccccc34)OC(=O)N2C1=O	none (no result: PNC inhibitor)
CCC(=O)/C=C/C1C(C)=CCCC1(C)C (stereo unspecified)	ALDH1A1 block 13µM (no result: PNC inhibitor)
CCOC(=O)N1CCN(C(=O)C2CC(=O)N(c3ccc(OC)cc3)C2c2ccc(OC)cc2)CC1 (stereo unspecified)	PNC inhibitor -100.0
Nc1cnn(Cc2ccccc2F)c1	ALDH1A1 block 14.1µM (no result: HPGD block, PNC inhibitor)
O=C1C(Nc2ccccc2)=CC(=O)c2ncccc21	ALDH1A1 block 15.8µM (no result: HPGD block, PNC inhibitor)
CC(C)CC(C(=O)NC1CCCC1)N(Cc1cccs1)C(=O)c1snc(C(N)=O)c1N (stereo unspecified)	HPGD block inconclusive
CS(=O)(=O)N(CC(=O)N1CCN(c2cccc(Cl)c2)CC1)c1cccc(F)c1	none
C=CS(=O)(=O)c1sc(Cl)c(N2CCOCC2)c1[N+](=O)[O-]	ALDH1A1 block 0.224µM (no result: HPGD block, PNC inhibitor)
Cc1nnc(SCc2nc3sc4c(c3c(=O)[nH]2)CCCC4)n(N)c1=O	ALDH1A1 block 22µM (no result: HPGD block, PNC inhibitor)
CCCOc1ccc(-c2nc(=S)[nH][nH]2)cc1	HPGD block 12.6µM, ALDH1A1 block inconclusive
COc1ccc(C2C(C#N)=C(N)Oc3cc(C)[nH]c(=O)c32)c(OC)c1OC (stereo unspecified)	none
Cc1ccc(NC(=O)c2noc(C(C)C)c2[N+](=O)[O-])cc1	ALDH1A1 block 10µM (no result: HPGD block, PNC inhibitor)
CC(C)CNS(=O)(=O)c1ccc(OCC(=O)Nc2ccc(F)cc2F)cc1	PNC inhibitor -83
CCN1C(=O)C(CC(=O)Nc2ccc(OC)cc2)N(CCc2ccc(OC)cc2)C1=S (stereo unspecified)	ALDH1A1 block 2.24µM (no result: HPGD block, PNC inhibitor)
COc1ccc2c(c1)O[C@@H](c1ccc3c(c1)OCO3)[C@H](OC(=O)NCc1ccc3c(c1)OCO3)C2=O	none (no result: PNC inhibitor)
CC(C)(C)C(=O)[C@@H]1[C@@H]2C(=O)N(Cc3ccccc3)C(=O)[C@@H]2[C@H]2c3ccccc3C=CN12	PNC inhibitor inconclusive, ALDH1A1 block inconclusive
CCOC(=O)C1CCCN(CC(=O)Nc2cc(C)cc(C)c2)C1 (stereo unspecified)	none (no result: HPGD block, PNC inhibitor)
COc1cc(CN2CCC(C(=O)N3CCCC(C)C3)CC2)cc(OC)c1O (stereo unspecified)	ALDH1A1 block inconclusive
CCCCC(CC)COP(=O)(OCC(CC)CCCC)OCC(CC)CCCC (stereo unspecified)	none (no result: PNC inhibitor)
Cc1ccc(OCC(=O)N/N=C/c2ccco2)cc1	ALDH1A1 block 28µM
